Data: the supplement of paper PMC9177965
“And” between values parts separate entries of the source, which are not always exact repeats. Identical values can stand only once.

Key:
[1] = system: HT29 RNF43 G659fs (RNF43 659mut, CRISPR-edited); test: cell viability activity relative to DMSO (negative = inhibition); higher = more viable cells (less growth inhibition); conditions: 5 µM; 96 h
Description: (§1)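 Broad Repurposing Library primary screen at a single dose of 5 uM. HT29 sg-Ctrl and HT29 RNF43 G659fs CRISPR-edited isogenic cells were seeded at 2500 cells/well in 384-well plates in duplicate and treated for 96 h. Viability was read by CellTiter-Glo and reported as % activity relative to DMSO, with MG132 as the positive control (negative = growth inhibition).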

[2] = system: HT29 sg-Ctrl (RNF43 wildtype); test: as above; conditions: 5 µM; 96 h
Description: as §1

Row | SMILES | cell viability activity [1] | cell viability activity [2]
1 | CCn1cc(-c2ccnc3[nH]c(-c4cccc(CN(C)C)c4)cc23)c(-c2ccc(NC(=O)N(C)C)cc2)n1 | -84.6% | -63.8%
2 | CCOc1cc2ncc(C#N)c(Nc3ccc(OCc4cccc(F)c4)c(Cl)c3)c2cc1NC(=O)/C=C/CN(C)C | -30.8% | -28.1%
3 | COc1ccc(F)c(F)c1C(=O)c1cnc(NC2CCN(S(C)(=O)=O)CC2)nc1N | -69% | -65.9%
4 | FC(F)(F)Oc1ccc2nc(-c3ccc(OCCOCCOc4ccc(-c5nc6ccc(OC(F)(F)F)cc6[nH]5)nc4)cn3)[nH]c2c1 | -37.9% | -16%
5 | C[C@]12CC[C@@H]3c4ccc(O)cc4C[C@@H](CCCCCCCCC[S+]([O-])CCCC(F)(F)C(F)(F)F)[C@H]3[C@@H]1CC[C@@H]2O (stereo not given in full) | -38.7% | -38.5%
6 | C[C@@H](Oc1ccc2[nH]nc(/C=C/c3cnn(CCO)c3)c2c1)c1c(Cl)cncc1Cl | -87.9% | -88.8%
7 | Cc1cc(N2CCOCC2)cc2[nH]c(-c3c(NC[C@@H](O)c4cccc(Cl)c4)cc[nH]c3=O)nc12 | -55% | -50.5%
8 | NC1(Cc2ccc(Cl)cc2)CCN(c2ncnc3[nH]ccc23)CC1 | -39.2% | -20.8%
9 | CC(C)=CCC/C(C)=C/CC/C(C)=C/CSc1ccccc1C(N)=O | -26.6% | -6.13%
10 | COc1c(C)cnc(Cn2cc(C#CCC(C)(C)O)c3c(Cl)nc(N)nc32)c1C | -42.7% | -88.4%
11 | C[C@@H]1COCCN1c1cc(=O)n2c(n1)N(Cc1cncc(Cl)c1)[C@H](C(F)(F)F)CC2 | -57.9% | 1.22%
12 | CCOc1ccccc1OC(c1ccccc1)C1CNCCO1 (stereo not given) | -30.5% | -58.7%
13 | Cc1cnc(Nc2ccc(F)cc2Cl)nc1-c1c[nH]c(C(=O)N[C@H](CO)c2cccc(Cl)c2)c1 | -73.7% | -76%
14 | C[C@@H](CN1CC(=O)NC(=O)C1)N1CC(=O)NC(=O)C1 | -48.1% | -44.6%
15 | CNC(=O)c1ccccc1Nc1nc(Nc2ccc(N3CCOCC3)cc2OC)ncc1Cl | -73.1% | -70.3%
16 | CN(C)CCN1C(=O)c2cccc3cc(N)cc(c23)C1=O | -53.7% | -47.7%
17 | CCCC1(CCC)CCC2(CCN(CCCN(CC)CC)C2)CC1 | -96.4% | -95.6%
18 | CN1C/C=C/CCOc2cccc(c2)-c2ccnc(n2)Nc2cccc(c2)C1 | -92.8% | -89.6%
19 | COc1ccc(NC(=O)c2ccc(-c3ccc(-c4noc(C)n4)cc3C)cc2)cc1OCCN(C)C | -93.7% | -90.6%
20 | Nc1nc(Nc2ccc(S(N)(=O)=O)cc2)nn1C(=O)c1c(F)cccc1F | -23.1% | -26.5%
21 | CC(C)(C#N)c1ccc(N2C(=O)OCc3cnc4ccc(-c5cnc6ccccc6c5)cc4c32)cc1 | -30.7% | -20%
22 | CCC1=C[C@@H]2CN(C1)Cc1c([nH]c3ccccc13)[C@@](C(=O)OC)(c1cc3c(cc1OC)N(C)[C@H]1[C@@](O)(C(=O)OC)[C@H](OC(C)=O)[C@]4(CC)C=CCN5CC[C@]31[C@@H]54)C2 | -62.4% | -40%
23 | CCN(CC)CCCCNc1ncc2cc(-c3c(Cl)cccc3Cl)c(NC(=O)NC(C)(C)C)nc2n1 | -49.6% | -33%
24 | CC(C)Oc1ccc(C(=O)N[C@H](CNC(=O)CN(C)C)Cc2ccc(-c3cn4cccc([C@H](C)O)c4n3)cc2)cc1Cl | -54.6% | -59.4%
25 | Cc1cccc(C)c1NC(=O)CN1CCN(CCCC(c2ccc(F)cc2)c2ccc(F)cc2)CC1 | -28.2% | -46%

Row | SMILES | cell viability activity [1] | cell viability activity [2]
26 | CC(C)c1ccc(C(=O)N=C(N)N)cc1S(C)(=O)=O | -25.7% | -5.71%
27 | CCN(CC)CCOCCOC(=O)C(CC)(CC)c1ccccc1 | -31% | -61.1%
28 | O=C(CCCCCCNC(=O)c1cnc(N(c2ccccc2)c2ccccc2)nc1)NO | -34.4% | -45.9%
29 | Clc1cc(Cl)c(OCC#CI)cc1Cl | -35.5% | -23.2%
30 | Cc1nc(-c2cn3c(n2)-c2ccc(-c4cnn(C(C)(C)C(N)=O)c4)cc2OCC3)n(C(C)C)n1 | -53.2% | -48.5%
31 | O=C(Cc1ccc(-c2ccc(OCCN3CCOCC3)cc2)cn1)NCc1ccccc1 | -59.4% | -52%
32 | C[n+]1cc2c3c(ccc2c2ccc4cc5c(cc4c21)OCO5)OCO3 | -97.3% | -96.2%
33 | CNC(=O)c1ccccc1Nc1nc(Nc2ccc3c(c2OC)CCC[C@H](N2CCN(CCO)CC2)C3)ncc1Cl | -89.4% | -85.5%
34 | NC(=O)c1cnc(N[C@@H]2CCCC[C@@H]2N)nc1Nc1cccc(-n2nccn2)c1 | -35.6% and -40.3% | -34.2% and -41.6%
35 | CCc1cnn2c(NCc3ccc[n+]([O-])c3)cc(N3CCCC[C@H]3CCO)nc12 | -88.2% | -84.3%
36 | CCCCCCCCN=c1ccn(CCCCCCCCCCn2ccc(=NCCCCCCCC)cc2)cc1 | -94.6% | -92.1%
37 | O=C1[C@H](Cc2ccc(O)cc2)N2C(=O)CCN(C(=O)NCc3ccccc3)[C@H]2CN1Cc1cccc2ccccc12 | -58.4% | -41.8%
38 | CC(=O)[C@]1(O)Cc2c(O)c3c(c(O)c2[C@@H](O[C@H]2C[C@H](N)[C@H](O)[C@H](C)O2)C1)C(=O)c1ccccc1C3=O | -97.8% and -97.3% | -93% and -97.3%
39 | CC(C)C[C@H](NC(=O)CNC(=O)c1cc(Cl)ccc1Cl)B(O)O | -94.3% | -89.7%
40 | Nc1ccc(-c2ccc3ncc4ccc(=O)n(-c5cccc(C(F)(F)F)c5)c4c3c2)cn1 | -63.8% | -42.1%
41 | C#C[C@]1(O)CC[C@H]2[C@@H]3CCC4=C(CCC(=O)C4)[C@H]3CC[C@@]21C | -62.8% | -59.4%
42 | Nc1nc(Cl)nc2c1ncn2[C@@H]1O[C@H](CO)[C@@H](O)[C@@H]1F | -30.3% | -63.4%
43 | CCNC(=O)c1noc(-c2cc(C(C)C)c(O)cc2O)c1-c1ccc(CN2CCOCC2)cc1 | -86.6% | -86%
44 | CC(C)NCCCn1c(Sc2cc3c(cc2I)OCO3)nc2c(N)ncnc21 | -87% | -85.8%
45 | CCCCC/N=c1\ccn(Cc2ccccc2)c2ccccc12 | -62.5% | -45.4%
46 | COc1ccc(CCCOC(Cn2ccnc2)c2ccc(OC)cc2)cc1 (stereo not given) | -67.2% | -31.3%
47 | CN1CCN(Cc2ccc(-c3cnc4[nH]cc(-c5ccc6[nH]ccc6c5)c4c3)cc2)CC1 | -90.1% | -82.4%
48 | C[C@H](Nc1ncnc2nc[nH]c12)c1cc2cccc(Cl)c2c(=O)n1-c1ccccc1 | -24.4% | -24.3%
49 | CC[C@@H]1C(=O)N(C)c2cnc(Nc3ccc(C(=O)N[C@H]4CC[C@H](N5CCN(CC6CC6)CC5)CC4)cc3OC)nc2N1C(C)C | -66.4% | -77.9%
50 | CCCCCCCCCCC(CO)CCCCCCCC (stereo not given) | -65.4% | -76.7%
